High-throughput results: PubChem, National Center for Advancing Translational Sciences (NCATS)
Pf growth 48h = Primary qHTS for delayed death inhibitors of the malarial parasite plastid, 48 hour incubation. AID 504832, 2011. hit rate 5.9% among 310,000. P. falciparum luciferase growth in erythrocytes, 48 h. Potency, µM (doses to about 28.7 µM), inactives show at the highest dose activity change, negative = inhibition, hits mostly inhibitors; note: % is set by controls: 0 for no effect and ±100 for the full control effect
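In quantitative HTS format, infected erythrocytes bearing luciferase-reporter parasites were treated for a single generation at 37 C. Luminescence after adding detection reagent served as the growth measure.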
Pf growth 96h = Primary qHTS for delayed death inhibitors of the malarial parasite plastid, 96 hour incubation | P. falciparum luciferase reporter growth, 96 h | Potency, µM (doses to about 28.7 µM), inactives show at the top dose activity change, negative = inhibition, usual class: inhibitors | hit rate 6.9% among 320,000; note: % is set by controls: 0 for no effect and ±100 for the full control effect
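P. falciparum expressing integrated firefly luciferase, in erythrocytes at 2% hematocrit, 0.05% parasitemia, incubated with compounds 96 h at 37 C, 5% CO2. Growth inhibition read as loss of luminescence; two-generation exposure targets delayed-death apicoplast inhibitors.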
RE007 growth inh = qHTS Assay for Inhibitors of the HIV-1 protein Vpr. hit rate 0.21% among 360,000. Potency, µM (doses to about 92.2 µM), inactives show at the top dose activity change, negative = less growth, most hits filed as inhibitors. S. pombe RE007 Vpr strain, BacTiter-Glo ATP luminescence, 24 h. AID 651644, 2012; active = well fitted falling curve with a large enough effect; inconclusive = small, poorly fitted or top-dose-only effect; inactive = no such curve, though single readings can be large or run the other way; note: % is set by controls: 0 for no effect and ±100 for the full control effect; nearly all actives have a fitted effect of over 50% in size
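Fission yeast strain RE007, carrying one chromosomally integrated HIV-1 vpr copy, was seeded at OD 0.01 in PMG+AL medium with 23 nL pinned compound. After 24 h at 30 °C and 99% humidity, viability was read by BacTiter-Glo luminescence.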
NS1 inh = qHTS Assay for Inhibitors of Influenza NS1 Protein Function; Potency, µM (highest dose often 46.1 µM), for inactives: top-dose activity, positive = more growth; hit rate 0.4% among 270,000; AID 2326, 2010; calls by dose curve; note: actives are rising curves; nearly all actives have a fitted effect of over 50% in size
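OD600 was taken as the measure of yeast growth restored by compound in an NS1-expressing S. cerevisiae strain. Cells had been washed out of glucose medium and diluted 1:100 into galactose -URA medium, pH 6.0.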
SARS PLP yeast = qHTS of Yeast-based Assay for SARS-CoV PLP; S. cerevisiae expressing SARS-CoV PLpro, growth rescue; Potency, µM (titrated, usually from 32.9 µM), without a hit: at the top dose activity, positive = growth rescue, hits mostly activators; hit rate 0.19% among 330,000; calls by dose curve; note: 0% is about no effect; nearly all actives have a fitted effect of over 55% in size
Active calls of the source: *; u = inconclusive; x = no result shown. Shown are actives, neighbours in structure and some others; about 9.5% of the full set was active somewhere. Unless noted, calls come from the whole dose curve; as a rule, active = well fitted inhibition curve with a large enough effect; inconclusive = small, poorly fitted or top-dose-only effect, or another doubt; inactive = no such curve, though single readings can be large or run the other way. Potency is the fitted concentration of half-maximal effect.

SMILES | Pf growth 48h | Pf growth 96h | RE007 growth inh | NS1 inh | SARS PLP yeast
Cc1cc(N2CCN(Cc3nc(-c4ccc(Cl)cc4)oc3C)CC2)cc(C)n1 | u | u | -27% | -2% | 1%
COc1c(Cl)cc(Cl)cc1C(=O)Nc1ccc(NC(=O)c2cccs2)cc1 | 9.3µM* | 13µM* | -6% | -5% | -3%
O=C(CCC1N=C2c3ccccc3N=C(SCC(=O)NCc3ccco3)N2C1=O)NCc1ccco1 (configuration not stated) | -17% | u | 2% | x | 0%
O=C(Oc1ccc2ccc(=O)oc2c1)c1ccccc1 | 10% | 9.3µM* | -15% | -2% | -5%
C=CCNc1nc(NC(C)(C)CO)nc(OCC)n1 | 4% | 7.4µM* | 17% | 0% | 5%
COCCN(CCOc1cc(C)cc(C)c1)Cc1ccc(Cl)cc1 | u | u | -5% | -7% | -1%
COc1cc(CNc2ccc(N3CCCC3)cc2)ccc1OCc1ccccc1 | 8.3µM* | 8% | u | -28% | -18%
OC1(c2ccc(Cl)cc2)CCN(Cc2cn[nH]c2-c2ccccc2)CC1 | u | 9.3µM* | 1% | 6% | 0%
Cc1ccc2cc(CCNC(=O)c3ccc(S(=O)(=O)N4CCOCC4)cc3)c(=O)[nH]c2c1 | u | 13µM* | -4% | 13% | u
COc1ccc(CCNC(=S)Nc2ccccc2)cc1 | 10µM* | u | -3% | -7% | -1%
O=C(NCC(c1ccco1)N1CCCC1)c1cn(-c2ccccc2)nc1-c1ccc(F)cc1 (configuration not stated) | u | 8.3µM* | 3% | x | 3%
O=C(c1ccc(OC2CCN(C/C=C/c3ccc(F)cc3)CC2)cc1)N1CCCC1 | 8.3µM* | 4.1µM* | -3% | -11% | -4%
CN1CCN(Cc2cc(=O)oc3ccc(Cl)cc23)CC1 | -3% | 13µM* | -7% | -9% | 5%
O=C1CCC(CCC(=O)N2CCCC(C(=O)c3cccc(C(F)(F)F)c3)C2)=NN1 (configuration not stated) | 47% | 13% | 3% | 0% | 0%
COc1cccc(C(NC(C)=O)c2nc(-c3ccc(OC)nc3)cs2)c1 (configuration not stated) | x | x | -3% | x | x
Oc1ccc(N2CCN(C(c3ccccn3)c3nnnn3C3CCCC3)CC2)cc1 (configuration not stated) | 10µM* | 8% | -11% | 12% | -6%
CCOc1cc2c(cc1OCC)-n1cccc1C(c1ccc(OC)c(OC)c1)NC2 (configuration not stated) | u | 0% | -1% | 4% | 1%
CCN(CC)c1ncnc2c1ncn2[C@H]1CN(Cc2ccc(-c3ccccc3)cc2)C[C@@H](CO)O1 | x | x | 26% | x | x
CNc1ccccc(-c2ccc3ccccc3n2)c1=O | 278% | 431% | -5% | -8% | -20%
CCOC(=O)CCCCCC(=O)Nc1ccc2c(c1)C(=O)N([C@@H](C)CO)C[C@@H](C)[C@H](CN(C)S(=O)(=O)c1cccs1)OCCCC[C@H](C)O2 | x | x | 0% | x | x
Cc1ccc(S(=O)(=O)N(C)c2ccc(C(=O)NCC(c3cccs3)N3CCOCC3)cc2)cc1 (configuration not stated) | u | 10µM* | -1% | 2% | -1%
CCc1nc2c(OCC(=O)C(C)(C)C)cccn2c1N(C)C(=O)Nc1ccccc1OC | x | x | 8% | x | x
